Data reported in PubChem BioAssay AID1159580 (chemical genetic matrix, 2015).
Several values for one entry are separate records, joined by “and”; a condition that tells them apart may be missing. Identical values can stand only once. The campaign covered roughly 5,500 compounds. About 2,000 (36%) were called active. Inconclusive results (about 18%) are left out. Rule as the data show it: active = normalized growth mostly below about 0.91 (no sharp cut-off); inconclusive = no clear call, values can overlap the other calls; inactive = mostly above about 0.92. The list shows a part of the results.

Experiment: chemical genetic growth profiling, strain panel (AID 1159580);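 also: tested at 20 µM; growth read once vehicle control cultures reached saturation at 30 °C; 1 = growth at the plate median or of vehicle wells; lower values mean less growth of the strain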
Details: S. cerevisiae deletion strains, growth OD

Measured: normalized growth

C[C@]12CCC3c4ccc(O)cc4CCC3C1C[C@@H](O)[C@@H]2O (some centres undefined)
inactive: locus YAL013W, strain DEP1, active compounds read low 0.994 | locus YAL021C, strain ccr4, active compounds read low 1.01 | locus YAL026C, strain drs2, active compounds read low 1 | locus YAL030W, strain snc1, active compounds read low 1.02 | locus YBL061C, strain skt5, active compounds read low 1.02 | locus YBR009C, strain hhf1, active compounds read low 1.02 | locus YBR021W, strain FUR4, active compounds read low 1.01 | locus YBR023C, strain chs3, active compounds read low 1.03 | locus YBR171W, strain sec66, active compounds read low 1.02 | locus YBR229C, strain ROT2, active compounds read low 0.962 | locus YBR231C, strain swc5, active compounds read low 0.988 | locus YBR279W, strain paf1, active compounds read low 1.04 | locus YCL011C, strain gbp2, active compounds read low 1.05 | locus YCL016C, strain dcc1, active compounds read low 1.05 | locus YCL029C, strain bik1, active compounds read low 0.984 | locus YCL061C, strain MRC1, active compounds read low 1.03 | locus YCL069W, strain vba3, active compounds read low 1.01 | locus YCR088W, strain abp1, active compounds read low 1.01 | locus YDL005C, strain med2, active compounds read low 1.02 | locus YDL035C, strain GPR1, active compounds read low 0.969 | locus YDL040C, strain nat1, active compounds read low 1.01 | locus YDL074C, strain BRE1, active compounds read low 0.951 | locus YDL101C, strain DUN1, active compounds read low 0.997 | locus YDL185W, strain tfp1, active compounds read low 0.974 | locus YDL192W, strain arf1, active compounds read low 0.985 | locus YDR001C, strain nth1, active compounds read low 1.01 | locus YDR069C, strain doa4, active compounds read low 1 | locus YDR101C, strain arx1, active compounds read low 0.945 | locus YDR137W, strain rgp1, active compounds read low 1.06 | locus YDR150W, strain NUM1, active compounds read low 0.989 | locus YDR159W, strain sac3, active compounds read low 0.979 | locus YDR162C, strain NBP2, active compounds read low 0.968 | locus YDR195W, strain ref2 0.999 | locus YDR297W, strain sur2, active compounds read low 1.03 | locus YDR318W, strain mcm21, active compounds read low 1 | locus YDR334W, strain swr1, active compounds read low 1.02 | locus YDR335W, strain msn5, active compounds read low 1.02 | locus YDR388W, active compounds read low 0.982 | locus YDR392W, strain spt3, active compounds read low 1.01 | locus YDR502C, strain sam2, active compounds read low 0.993 | locus YEL003W, strain gim4, active compounds read low 0.994 | locus YEL037C, strain rad23, active compounds read low 1.01 | locus YEL061C, strain CIN8 (second series), active compounds read low 1.01 | locus YEL061C, strain CIN8, active compounds read low 0.997 | locus YER015W, strain faa2, active compounds read low 1.02 | locus YER016W, strain bim1, active compounds read low 1 | locus YER110C, active compounds read low 0.983 | locus YER111C, strain swi4, active compounds read low 1.03 | locus YER155C, strain BEM2 (second series), active compounds read low 1.02 | locus YER155C, strain BEM2, active compounds read low 0.993 | locus YER167W, strain BCK2, active compounds read low 1 | locus YFR010W, strain ubp6, active compounds read low 1.01 | locus YGL078C, strain dbp3, active compounds read low 0.995 | locus YGL086W, strain mad1, active compounds read low 0.971 | locus YGL167C, strain pmr1, active compounds read low 1.03 | locus YGL173C, strain kem1, active compounds read low 1.01 | locus YGL227W, strain vid30, active compounds read low 1.02 | locus YGL240W, strain doc1, active compounds read low 1.03 | locus YGL248W, strain PDE1, active compounds read low 0.988 | locus YGL253W, strain hxk2, active compounds read low 1 | locus YGR135W, strain pre9, active compounds read low 1.07 | locus YGR252W, strain gcn5, active compounds read low 1.07 | locus YHR013C, strain ard1, active compounds read low 1.05 | locus YHR027C, strain rpn1, active compounds read low 1.02 | locus YHR030C, strain SLT2, active compounds read low 0.993 and 1.01 | locus YHR079C, strain IRE1 (second series), active compounds read low 0.987 | locus YHR079C, strain IRE1, active compounds read low 0.992 | locus YHR094C, strain hxt1, active compounds read low 0.984 | locus YHR129C, strain ARP1, active compounds read low 0.994 | locus YHR142W, strain chs7, active compounds read low 1.02 | locus YHR200W, strain rpn10, active compounds read low 1 | locus YIL066C, strain RNR3, active compounds read low 0.977 | locus YIL073C, strain SPO22, active compounds read low 0.991 | locus YIL125W, strain kgd1, active compounds read low 0.985 | locus YIR030C, strain dcg1, active compounds read low 0.994 | locus YJL092W, strain hpr5, active compounds read low 1.02 | locus YJL095W, strain BCK1 (second series), active compounds read low 1.02 | locus YJL095W, strain BCK1, active compounds read low 1 and 0.994 | locus YJL115W, strain asf1, active compounds read low 1.02 | locus YJL129C, strain trk1, active compounds read low 1.03 | locus YJL134W, strain LCB3, active compounds read low 0.989 | locus YJL154C, strain vps35, active compounds read low 1.01 | locus YJL164C, strain tpk1, active compounds read low 1.01 | locus YJL166W, strain qcr8, active compounds read low 1.05 | locus YJL168C, strain set2, active compounds read low 1.01 | locus YJL187C, strain SWE1 (second series), active compounds read low 0.996 | locus YJL187C, strain SWE1, active compounds read low 1.04 | locus YJR043C, strain POL32, active compounds read low 0.976 | locus YJR066W, strain TOR1, active compounds read low 0.97 | locus YJR075W, strain HOC1, active compounds read low 0.992 | locus YKL009W, strain mrt4, active compounds read low 0.973 | locus YKL068W, active compounds read low 0.986 | locus YKL085W, strain MDH1 (second series), active compounds read low 1.01 | locus YKL085W, strain MDH1, active compounds read low 1.01 | locus YKL160W, strain elf1, active compounds read low 1.05 | locus YKR001C, strain vps1, active compounds read low 0.972 | locus YKR026C, strain gcn3, active compounds read low 1.02 | locus YKR091W, strain srl3, active compounds read low 1.02 | locus YLL001W, strain dnm1, active compounds read low 1.05 | locus YLL026W, active compounds read low 1.02 | locus YLL041C, strain sdh2, active compounds read low 1.01 | locus YLR027C, strain aat2, active compounds read low 1.01 | locus YLR039C, strain RIC1, active compounds read low 1.03 | locus YLR058C, strain SHM2, active compounds read low 0.977 | locus YLR102C, strain apc9, active compounds read low 0.996 | locus YLR113W, strain HOG1, active compounds read low 0.97 | locus YLR221C, strain rsa3, active compounds read low 1.05 | locus YLR258W, strain gsy2, active compounds read low 1.01 | locus YLR262C, strain YPT6 (second series), active compounds read low 1.04 | locus YLR262C, strain YPT6, active compounds read low 0.925 | locus YLR268W, strain sec22, active compounds read low 0.987 | locus YLR320W, strain mms22, active compounds read low 1.07 | locus YLR330W, strain CHS5, active compounds read low 0.984 | locus YLR342W, strain FKS1 (second series), active compounds read low 0.999 | locus YLR342W, strain FKS1, active compounds read low 1.02 | locus YLR357W, strain rsc2, active compounds read low 1.03 | locus YLR370C, strain arc18, active compounds read low 1.02 | locus YLR371W, strain rom2, active compounds read low 1.01 | locus YLR384C, strain iki3, active compounds read low 1.02 | locus YLR418C, strain cdc73, active compounds read low 1.02 | locus YML016C, strain PPZ1, active compounds read low 0.989 | locus YML032C, strain rad52, active compounds read low 0.967 | locus YML120C, strain ndi1, active compounds read low 1.04 | locus YML124C, strain tub3, active compounds read low 0.996 | locus YMR058W, strain fet3, active compounds read low 1.01 | locus YMR078C, strain ctf18, active compounds read low 0.991 | locus YMR125W, strain sto1, active compounds read low 1.02 | locus YMR129W, active compounds read low 1 | locus YMR205C, strain PFK2, active compounds read low 1.04 | locus YMR223W, strain ubp8, active compounds read low 1.02 | locus YMR231W, strain pep5, active compounds read low 1.02 | locus YMR307W, strain GAS1, active compounds read low 0.954 | locus YNL067W, strain RPL9B, active compounds read low 0.994 | locus YNL071W, strain lat1, active compounds read low 1.02 | locus YNL153C, strain GIM3, active compounds read low 0.976 | locus YNL183C, strain NPR1, active compounds read low 0.962 | locus YNL209W, strain ssb2, active compounds read low 1.03 | locus YNL233W, strain BNI4, active compounds read low 0.987 | locus YNL248C, strain rpa49, active compounds read low 1.05 | locus YNL250W, strain rad50, active compounds read low 0.987 | locus YNL271C, strain bni1, active compounds read low 0.991 | locus YNL298W, strain CLA4, active compounds read low 0.99 | locus YNL307C, strain MCK1, active compounds read low 0.999 | locus YNL322C, strain KRE1 (second series), active compounds read low 1.05 | locus YNR049C, strain mso1, active compounds read low 1.02 | locus YNR052C, strain pop2, active compounds read low 0.982 | locus YOL012C, strain htz1 1.25 | locus YOL147C, strain pex11, active compounds read low 0.993 | locus YOR001W, strain rrp6, active compounds read low 0.998 | locus YOR061W, strain CKA2, active compounds read low 0.973 | locus YOR069W, strain VPS5, active compounds read low 0.997 | locus YOR070C, strain gyp1, active compounds read low 1.02 | locus YOR080W, strain dia2, active compounds read low 1.02 | locus YOR083W, strain WHI5, active compounds read low 1.06 | locus YOR106W, strain vam3, active compounds read low 1.03 | locus YOR136W, strain idh2, active compounds read low 0.987 | locus YOR144C, strain elg1, active compounds read low 0.993 | locus YOR184W, strain ser1, active compounds read low 1 | locus YOR231W, strain MKK1, active compounds read low 0.972 | locus YOR265W, strain rbl2, active compounds read low 1.02 | locus YOR270C, strain vph1, active compounds read low 1.04 | locus YOR290C, strain snf2, active compounds read low 0.975 | locus YOR316C, strain cot1, active compounds read low 0.985 | locus YPL051W, strain arl3, active compounds read low 1.02 | locus YPL078C, strain atp4, active compounds read low 1.05 | locus YPL106C, strain sse1, active compounds read low 1.06 | locus YPL240C, strain hsp82, active compounds read low 1.03 | locus YPL241C, strain CIN2, active compounds read low 0.989 | locus YPL256C, strain CLN2, active compounds read low 1 | locus YPR119W, strain clb2, active compounds read low 0.989 | locus YPR141C, strain kar3, active compounds read low 0.989 | locus YPR163C, strain tif3, active compounds read low 0.996 | locus YPR167C, strain met16, active compounds read low 0.999 | strain wtn01, active compounds read low 1.01
